Assay results: PubChem BioAssay (Tox21)
Several values for one entry are separate records, joined by “and”; a condition that tells them apart may be missing. Equal values may be shown once. Records with an inconclusive call do not appear. Entries that show only a call come without a potency. More than one record can exist for a structure, and the calls need not agree. Activity calls are given as the source filed them. The call rests on the fitted dose curve; in most records, active means well fitted cell-killing curve with a large enough effect in the repeat runs; inconclusive means weak or mixed curves, or effect the other way; inactive means no such curve, though single readings can be large or run the other way.
Potency means the concentration at half of the fitted maximal effect.

Assay: qHTS assay to identify small molecule antagonists of the retinoid-related orphan receptor gamma (ROR-gamma) signaling pathway - cell viability counter screen (AID 1159520); further: nearly all actives have a fitted effect of over 50% in size
Conditions: Tet-on RORgamma CHO cells viability, ATP luminescence, 16 h; series mostly up to 92.4 µM; activity, negative = cytotoxicity: at the top concentration
Excerpt: U.S. Tox21 Program National Center for Advancing Translational Sciences [NCATS] NIH Chemical Genomics Center [NCGC] U.S. Environmental Protection Agency [EPA] National Institutes of Environmental Health Sciences [NIEHS] National Toxicology Program [NTP] U.S. Food and Drug Administration [FDA] Tox21 Assay Overview: Nuclear steroid hormone receptors are involved in many biological processes including inflammatory responses, cell proliferation, and apoptosis. Environmental factors or compounds disrupting these nuclear receptor pathways and gene expression may promote susceptibility to immunotoxicants and autoimmune diseases. One important group of these expression factors are the retinoid-related orphan receptors. To assess compounds that may interfere with the retinoid-related orphan receptor gamma (ROR-gamma) transcription factor, a cell-based luciferase assay was used. The CHO cell-based assay utilizes a TET-inducible ROR expression factor and ROR response element-LUC reporter gene. Reporter gene activity was induced using Doxycycline Hyclate and measured after 16 hr incubation. Tet-on ROR gamma CHO cells were used to screen against the Tox21 10K compound library for cytotoxicity by measuring the viability of the cells based on the quantitation of the ATP.
Tox21 Assay Protocol Summary: Tet-on ROR gamma CHO cells were dispensed at 1,000 cells in 4 uL of culture medium per well into white wall/solid bottom 1536-well plates using a Multidrop Combi (Thermo Scientific, Waltham, MA) dispenser. Following incubation at 37 C and 5% CO2 for 4 hr, 23 nL of compounds dissolved in DMSO, positive controls or DMSO only were transferred by a Pintool station (Kalypsys, San Diego, CA) and after 2 hr incubation at 37 C, one ul of 1 uM (final concentration) of Doxycycline Hyclate was added to all the wells by using a Flying Reagent Dispenser (FRD) (Aurora Discovery, San Diego, CA). After 16 hr incubation at 37 C and 5% CO2, 5 uL of CellTiter-Glo reagent (Promega Corporation, Madison, WI) was added to each assay plate using FRD. After 30 min incubation at room temperature, luminescence was quantified on a ViewLux plate reader (Perkin Elmer, Waltham, MA).
With `ClC1=C(Cl)C(Cl)(Cl)C(Cl)=C1Cl` the Potency was 7.74 µM (active) and 6.11 µM (active). For `CCCCC(CC)COC(=O)/C=C\C(=O)OCC(CC)CCCC` (stereo not given), the Potency was “inactive”. For `CCCCOCCOCCOC(=O)CCCCC(=O)OCCOCCOCCCC`, the Potency was “inactive”. With `CCc1ccccc1O` the Potency was 60.8 µM (active) and inactive. For `Cc1cc(NS(=O)(=O)c2ccc(N)cc2)no1`, the Potency was “inactive”. For `CCCCCCCCCCCCN`, the Potency was “inactive”. With `Oc1ccc2ccccc2c1N=Nc1ccccc1` the Potency was “inactive”. In the case of `OCCOCCOCCOCCO`, the Potency is reported as “inactive”. In the case of `COC(=O)Nc1nc2ccc(Sc3ccccc3)cc2[nH]1`, the Potency is reported as 26.6 µM (active). With `NC(=O)NNc1ccccc1` the Potency was “inactive”. In the case of `CC(C)Cc1ccccc1`, the Potency is reported as “inactive”. In the case of `NCCc1ccc(O)c(O)c1`, the Potency is reported as “inactive”. For `CCCCCCCCCCC=CC1CC(=O)OC1=O` (stereo not given), the Potency was “inactive”. For `CCOC(=O)C1OC1c1ccccc1` (stereo not given), the Potency was “inactive”. For `O=S(=O)(O)CCS`, the Potency was “inactive”. For `O=S(=O)(Oc1ccc(Cl)cc1Cl)c1ccccc1`, the Potency was “inactive”. With `CN(C)c1cccc(O)c1` the Potency was “inactive”. For `CC1=C(CC(=O)O)c2cc(F)ccc2/C1=C\c1ccc(S(C)=O)cc1` (stereo not given), the Potency was “inactive”. With `CCc1ccc(O)cc1` the Potency was “inactive”. In the case of `C/C=C(C)/C=C/C=C(C)C`, the “activity, negative = cytotoxicity” value is reported as -17.6% (inactive). With `Cc1ccc(C)c(C)c1` the Potency was “inactive”. For `Cc1cc(=O)[nH]c(C(C)C)n1`, the Potency was “inactive”. For `C[C@@H](O)[C@H]1C(=O)N2C(C(=O)O)=C(S[C@@H]3CN[C@H](C(=O)N(C)C)C3)[C@H](C)[C@H]12`, the Potency was “inactive”. With `CCC(=O)O` the Potency was “inactive”. With `c1ccc2[nH]cnc2c1` the Potency was “inactive”. For `CC#C[C@]1(O)CC[C@H]2[C@@H]3CCC4=CC(=O)CCC4=C3[C@@H](c3ccc(N(C)C)cc3)C[C@@]21C`, the “activity, negative = cytotoxicity” value was -18.3% [at 42.5 µM] (inactive). For `NC(=O)/N=N/C(N)=O`, the Potency was “inactive”. With `CCCCC(CC)C(=O)OCCOCCOCCOC(=O)C(CC)CCCC` (stereo not given) the Potency was “inactive”. For `CC1CC(OC(=O)c2ccccc2O)CC(C)(C)C1` (stereo not given), the Potency was “inactive”. For `OC[C@@H](O)[C@H](O)[C@H](O)[C@@H](O)CO`, the Potency was “inactive”. In the case of `CC(C)(CO)COC(=O)C(C)(C)CO`, the Potency is reported as “inactive”. For `O=C(Oc1ccccc1)c1ccc(O)cc1`, the Potency was “inactive”. With `Cn1c([N+](=O)[O-])cnc1COC(N)=O` the Potency was “inactive”. In the case of `CC(C)NCC(O)COc1cccc2ccccc12` (stereo not given), the Potency is reported as “inactive”. For `C=C1C2CCC(C2)C1(C)C` (stereo not given), the Potency was “inactive”. In the case of `O=C(O)c1cc(-c2ccccc2)nc2ccccc12`, the Potency is reported as “inactive”. With `CCOC(=O)[C@H](CCc1ccccc1)N[C@@H](C)C(=O)N1Cc2ccccc2C[C@H]1C(=O)O` the Potency was “inactive”. With `O=S(=O)(O)c1cc(S(=O)(=O)O)c2c(N=Nc3ccccc3)c(O)ccc2c1` the Potency was “inactive”. In the case of `C=C(C)C(=O)OCCCCCCCCCCCC`, the Potency is reported as “inactive”. With `CCCCC(CC)COC(=O)CCCCCCCC(=O)OCC(CC)CCCC` (stereo not given) the Potency was “inactive”.
